From PubChem BioAssay (EPA / NIEHS) come the findings set out here.

Molecules are shown by their SMILES. The source made the active and inactive calls. Rule for the calls: active = hit-call score of the fitted dose curve at least 0.9, where 1 is the maximum; inactive = score below 0.9.

Holding throughout (settings): mRNA level, 48 h; actives raise or lower the signal
Read-out in assay [1]: CYP2C9 (gene 1559)
In words: LTEA_HepaRG_CYP2C9: Life Technologies and Expression Analysis (LTEA) Assay for CYP2C9 using HepaRG (AID 2283484). The procedure, abridged:
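Eight-point concentration-response (highest 100 uM, half-log dilutions) in HepaRG cells for 48 h; CYP2C9 expression by qRT-PCR normalized to ACTB, GAPDH, POLR2A. Bidirectional fit, DMSO baseline.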

Read-out in assay [2]: CYP2E1 (gene 1571)
Kind of assay: LTEA_HepaRG_CYP2E1: Life Technologies and Expression Analysis (LTEA) Assay for CYP2E1 using HepaRG (AID 2283485). The procedure, abridged:
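Assay uses 48 h exposure of HepaRG hepatic cells, eight concentrations to 100 uM. Expression of CYP2E1 is quantified by TaqMan qRT-PCR with ACTB, GAPDH and POLR2A normalization; curves fitted in both directions relative to vehicle.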

Read-out in assay [3]: CYP4A11 (gene 1579)
Kind of assay: LTEA_HepaRG_CYP4A11: Life Technologies and Expression Analysis (LTEA) Assay for CYP4A11 using HepaRG (AID 2283486). In short, it runs like this: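 CYP4A11 transcript levels were quantified by TaqMan qRT-PCR after HepaRG human liver cells were treated for 48 hours with test chemicals (top 100 uM, half-log dilutions, 0.5% DMSO). Gain or loss of signal was fitted relative to DMSO.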

Read-out in assay [4]: Cytochrome P450 3A4 (Homo sapiens) (UniProt P08684)
Kind of assay: LTEA_HepaRG_CYP3A4: Life Technologies and Expression Analysis (LTEA) Assay for CYP3A4 using HepaRG (AID 2283487). The procedure, abridged:
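CYP3A4 transcript measured by TaqMan qRT-PCR and normalized to three housekeeping genes after 48 h chemical exposure of human HepaRG cells. Top concentration 100 uM, half-log steps, 0.5% DMSO vehicle; gain or loss fitted against DMSO baseline.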

Read-out in assay [5]: DNA damage-inducible transcript 3 (DDIT3), DDIT3 (gene 1649)
In words: LTEA_HepaRG_DDIT3: Life Technologies and Expression Analysis (LTEA) Assay for DNA damage-inducible transcript 3 (DDIT3) using HepaRG (AID 2283488). The procedure, abridged: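 Eight-point concentration-response (100 uM highest, half-log dilutions) in HepaRG, 48 h, duplicate wells. Endpoint: qRT-PCR mRNA, normalized (ACTB, GAPDH, POLR2A), bidirectional fitting with DMSO as baseline.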

Read-out in assay [6]: Pro-epidermal growth factor (Homo sapiens) (UniProt P01133)
In words: LTEA_HepaRG_EGF: Life Technologies and Expression Analysis (LTEA) Assay for Epidermal growth factor (EGF) using HepaRG (AID 2283489). The procedure, abridged: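 qRT-PCR readout of EGF transcript after 48 h chemical exposure of HepaRG cells; eight concentrations from 100 uM down in half-log steps, duplicate wells, 0.5% DMSO vehicle. Bidirectional curve fitting against DMSO baseline.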

Read-out in assay [7]: Early growth response protein 1 (EGR1) transcription factor, EGR1 (gene 1958)
In words: LTEA_HepaRG_EGR1: Life Technologies and Expression Analysis (LTEA) Assay for Early growth response protein 1 (EGR1) transcription factor using HepaRG (AID 2283490). The procedure, abridged: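 EGR1 expression change in human HepaRG after 48 h chemical exposure, assessed by housekeeping-normalized qRT-PCR; concentration-response up to 100 uM, fitted in both directions against DMSO controls.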

Read-out in assay [8]: Ezrin (EZR), EZR (gene 7430)
Kind of assay: LTEA_HepaRG_EZR: Life Technologies and Expression Analysis (LTEA) Assay for Ezrin (EZR) using HepaRG (AID 2283491). In short, it runs like this: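 HepaRG, 48 h chemical exposure, 8-pt half-log series from 100 uM, 0.5% DMSO vehicle, duplicates. Read-out: EZR mRNA by TaqMan qRT-PCR (Fluidigm array), housekeeping-normalized; bidirectional curve fit vs DMSO baseline.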

Read-out in assay [9]: CYP3A5 (gene 1577)
In words: LTEA_HepaRG_CYP3A5: Life Technologies and Expression Analysis (LTEA) Assay for CYP3A5 using HepaRG (AID 2283493). The procedure, abridged: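 Readout was CYP3A5 mRNA by qRT-PCR. HepaRG cultures were exposed for 48 h in serum-free induction medium to chemicals at up to 100 uM, and responses were fitted in both directions relative to DMSO vehicle.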

Read-out in assay [10]: Fatty Acid-Binding Protein 1 (FABP1), FABP1 (gene 2168)
In words: LTEA_HepaRG_FABP1: Life Technologies and Expression Analysis (LTEA) Assay for Fatty Acid-Binding Protein 1 (FABP1) using HepaRG (AID 2283494). The procedure, abridged: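 Values reflect bidirectional concentration-response fitting of FABP1 mRNA change against 0.5% DMSO controls. Human HepaRG cultures received eight half-log doses (top 100 uM) for 48 h; expression quantified by TaqMan qRT-PCR with housekeeping-gene normalization.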

Read-out in assay [11]: Cytochrome P450 4A22 (Homo sapiens) (UniProt Q5TCH4)
Kind of assay: LTEA_HepaRG_CYP4A22: Life Technologies and Expression Analysis (LTEA) Assay for Cytochrome P450 4A22 (CYP4A22) using HepaRG (AID 2283495). In short, it runs like this:
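HepaRG, 48 h post-plating -> serum-free induction medium; dosed 48 h, duplicate, 8 conc. (100 uM top, half-log), 0.5% DMSO. Readout: CYP4A22 mRNA by qRT-PCR, ACTB/GAPDH/POLR2A normalization; gain/loss fit relative to DMSO.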

Read-out in assay [12]: Cytochrome P450 7A1 (Homo sapiens) (UniProt P22680)
In words: LTEA_HepaRG_CYP7A1: Life Technologies and Expression Analysis (LTEA) Assay for Cytochrome P450 7A1 (CYP7A1) using HepaRG (AID 2283496). The procedure, abridged: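 Using 0.5% DMSO as vehicle and baseline, chemicals were tested in duplicate over an 8-point range from 100 uM on HepaRG cells for 48 h; qRT-PCR signals were normalised to ACTB, GAPDH and POLR2A.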

Read-out in assay [13]: Glutathione S-Transferase (GSTA2), GSTA2 (gene 2939)
Kind of assay: LTEA_HepaRG_GSTA2: Life Technologies and Expression Analysis (LTEA) Assay for Glutathione S-Transferase (GSTA2) using HepaRG (AID 2283497). In short, it runs like this: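 Oxidative-stress marker GSTA2 is quantified by TaqMan qRT-PCR in HepaRG cultures treated 48 h across an eight-point range to 100 uM. Expression is normalized to endogenous controls and compared with 0.5% DMSO vehicle.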

Read-out in assay [14]: Glutamate-cysteine ligase catalytic (GCLC), GCLC (gene 2729)
Kind of assay: LTEA_HepaRG_GCLC: Life Technologies and Expression Analysis (LTEA) Assay for Glutamate-cysteine ligase catalytic (GCLC) using HepaRG (AID 2283498). In short, it runs like this: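 Oxidative-stress marker GCLC is measured as mRNA change in human HepaRG liver cells after 48 h chemical treatment in 0.5% DMSO, eight concentrations from 100 uM. Activity is fitted bidirectionally against vehicle.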

Read-out in assay [15]: growth arrest and DNA damage 45 (GADD45G), GADD45G (gene 10912)
In words: LTEA_HepaRG_GADD45G: Life Technologies and Expression Analysis (LTEA) Assay for growth arrest and DNA damage 45 (GADD45G) using HepaRG (AID 2283499). The procedure, abridged: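 HepaRG, 48 h exposure, top 100 uM, half-log 8-point series, 0.5% DMSO vehicle, duplicates. Readout: GADD45G transcript by qRT-PCR (Fluidigm array), housekeeping-normalised (ACTB/GAPDH/POLR2A). Bidirectional curve fit vs DMSO baseline.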

Read-out in assay [16]: Glutamate-cysteine ligase regulatory (GCLM), GCLM (gene 2730)
In words: LTEA_HepaRG_GCLM: Life Technologies and Expression Analysis (LTEA) Assay for Glutamate-cysteine ligase regulatory (GCLM) using HepaRG (AID 2283500). The procedure, abridged: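 In this multiplexed HepaRG gene-expression assay, GCLM mRNA change after 48 h treatment (8 concentrations, max 100 uM) was scored against DMSO by bidirectional curve fitting.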

Read-out in assay [17]: Glutathione S-transferase M3 (GSTM3), GSTM3 (gene 2947)
Kind of assay: LTEA_HepaRG_GSTM3: Life Technologies and Expression Analysis (LTEA) Assay for Glutathione S-transferase M3 (GSTM3) using HepaRG (AID 2283501). The procedure, abridged:
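qRT-PCR read-out of GSTM3 transcript, normalized to three housekeeping genes, from human HepaRG cells after 48 h chemical exposure. Eight-point half-log series, top 100 uM, 0.5% DMSO vehicle; gain or loss fitted relative to DMSO baseline.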

Read-out in assay [18]: Heat shock 70 kDa protein 1 (HSPA1A), gene 3303
Kind of assay: LTEA_HepaRG_HSPA1A: Life Technologies and Expression Analysis (LTEA) Assay for Heat shock 70 kDa protein 1 (HSPA1A) using HepaRG (AID 2283502). In short, it runs like this: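 An oxidative-stress marker readout: HepaRG cells treated 48 h in duplicate with an eight-point series (highest 100 uM) had HSPA1A mRNA quantified by TaqMan qRT-PCR. Activity was fitted in both directions using 0.5% DMSO as baseline.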

Read-out in assay [19]: Hypoxia-inducible factor 1-alpha (Homo sapiens) (UniProt Q16665)
Kind of assay: LTEA_HepaRG_HIF1A: Life Technologies and Expression Analysis (LTEA) Assay for Hypoxia-inducible factor 1 (HIF1A) Trancription factor using HepaRG (AID 2283503).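 Note: HIF1A transcript by TaqMan qRT-PCR normalized to ACTB GAPDH and POLR2A.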 The procedure, abridged: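 Gain- or loss-of-signal HIF1A mRNA changes are fitted against a DMSO baseline. HepaRG cultures receive eight concentrations, highest 100 uM, for 48 h in serum-free induction medium with 0.5% DMSO.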

Read-out in assay [20]: Cytochrome P450 3A7 (Homo sapiens) (UniProt P24462)
Kind of assay: LTEA_HepaRG_CYP3A7: Life Technologies and Expression Analysis (LTEA) Assay for CYP3A7 using HepaRG (AID 2283492). In short, it runs like this: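 CYP3A7 transcript levels were read by TaqMan qRT-PCR on Fluidigm arrays after 48 h chemical exposure of human HepaRG cells, with housekeeping-gene normalisation. Eight half-log concentrations up to 100 uM in 0.5% DMSO were tested in duplicate.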

Chain of Cytochrome P450 3A4 (Homo sapiens) (P08684 whole entry, looked up): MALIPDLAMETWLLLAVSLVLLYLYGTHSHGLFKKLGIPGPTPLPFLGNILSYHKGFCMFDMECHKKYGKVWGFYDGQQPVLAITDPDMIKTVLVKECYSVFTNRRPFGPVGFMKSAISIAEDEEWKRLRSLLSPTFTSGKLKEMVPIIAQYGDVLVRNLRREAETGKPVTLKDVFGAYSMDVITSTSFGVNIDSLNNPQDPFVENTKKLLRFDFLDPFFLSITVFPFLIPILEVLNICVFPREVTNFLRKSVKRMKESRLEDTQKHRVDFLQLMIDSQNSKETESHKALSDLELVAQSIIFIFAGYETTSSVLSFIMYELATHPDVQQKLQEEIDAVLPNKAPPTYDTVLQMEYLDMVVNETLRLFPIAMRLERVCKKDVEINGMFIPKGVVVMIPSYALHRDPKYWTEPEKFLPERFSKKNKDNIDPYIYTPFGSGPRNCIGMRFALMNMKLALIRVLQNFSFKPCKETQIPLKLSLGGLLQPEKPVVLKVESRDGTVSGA
Chain of Hypoxia-inducible factor 1-alpha (Homo sapiens) (Q16665 whole entry, looked up): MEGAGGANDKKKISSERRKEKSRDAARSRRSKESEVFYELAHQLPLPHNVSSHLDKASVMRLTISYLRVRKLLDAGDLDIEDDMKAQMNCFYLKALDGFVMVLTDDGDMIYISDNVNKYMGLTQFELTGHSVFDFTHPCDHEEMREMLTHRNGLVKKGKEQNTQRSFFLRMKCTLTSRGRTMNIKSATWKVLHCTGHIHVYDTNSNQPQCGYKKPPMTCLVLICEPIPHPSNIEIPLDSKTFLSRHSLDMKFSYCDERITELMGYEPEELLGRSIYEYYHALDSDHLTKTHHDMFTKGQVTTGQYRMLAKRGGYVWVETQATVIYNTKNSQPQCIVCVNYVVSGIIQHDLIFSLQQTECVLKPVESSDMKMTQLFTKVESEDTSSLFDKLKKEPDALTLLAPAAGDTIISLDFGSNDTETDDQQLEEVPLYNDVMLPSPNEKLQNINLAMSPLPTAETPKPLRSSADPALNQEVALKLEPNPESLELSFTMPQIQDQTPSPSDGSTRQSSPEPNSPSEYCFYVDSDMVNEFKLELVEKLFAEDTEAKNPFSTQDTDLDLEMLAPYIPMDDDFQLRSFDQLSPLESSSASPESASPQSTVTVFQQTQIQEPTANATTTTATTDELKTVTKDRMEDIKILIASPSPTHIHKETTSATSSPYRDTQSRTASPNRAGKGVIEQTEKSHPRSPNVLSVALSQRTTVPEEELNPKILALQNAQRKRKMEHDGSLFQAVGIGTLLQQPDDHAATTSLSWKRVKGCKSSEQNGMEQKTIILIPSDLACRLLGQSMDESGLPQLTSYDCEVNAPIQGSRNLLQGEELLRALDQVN
Chain of Cytochrome P450 3A7 (Homo sapiens) (P24462 whole entry, looked up): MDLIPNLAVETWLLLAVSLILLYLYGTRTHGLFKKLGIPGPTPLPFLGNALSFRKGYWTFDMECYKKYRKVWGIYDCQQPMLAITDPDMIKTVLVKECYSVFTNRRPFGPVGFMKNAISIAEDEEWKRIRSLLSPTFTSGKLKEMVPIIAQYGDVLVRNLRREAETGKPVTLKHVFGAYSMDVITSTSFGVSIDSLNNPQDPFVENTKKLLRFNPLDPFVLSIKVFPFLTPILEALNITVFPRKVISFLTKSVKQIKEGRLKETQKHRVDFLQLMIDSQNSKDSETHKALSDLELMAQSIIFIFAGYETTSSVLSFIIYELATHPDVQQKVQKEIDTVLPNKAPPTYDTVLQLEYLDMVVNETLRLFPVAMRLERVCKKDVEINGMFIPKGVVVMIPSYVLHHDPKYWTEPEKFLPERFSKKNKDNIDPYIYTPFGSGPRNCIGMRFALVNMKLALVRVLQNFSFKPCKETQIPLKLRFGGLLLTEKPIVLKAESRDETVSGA

Turning to `Cn1cc(-c2ccccc2)c(=O)c(-c2cccc(C(F)(F)F)c2)c1`, the concentration at half-maximal activity (AC50) (as a rule, the midpoint of the concentration-response curve, whichever way the signal moves) was 0.468 µM (active) in assay [1]; 11.9 µM (active) in [2]; 2.92 µM (active) in [4]; 89.8 µM (active) in assay [5]; 50 µM (active) in assay [15]; 16.3 µM (active) in [18]. Besides, the molecule was called inactive in assay [3], in [6], in assay [7], in assay [8], in assay [9] and in [10]. The molecule was called inactive in [11], in assay [12], in assay [13], in assay [14], in [16] and in [17]. Moreover, the molecule was classed as inactive in [19].

Consider `Cc1ccc(N=C=O)cc1N=C=O`, for which the AC50 in assay [1] is 50 µM (active); in assay [2], 31.1 µM (active); in assay [3], 20.8 µM (active); in assay [5] it was 13.3 µM (active); in assay [7], 50 µM (active); in assay [10], 23 µM (active). For the same molecule, the concentration at half-maximal activity (AC50) in assay [11] was 50 µM (active); in assay [12] it was 31.7 µM (active); in [13], 50 µM (active); in assay [14] it was 30.3 µM (active); in [15] it was 50 µM (active); in assay [18], 30.4 µM (active). Further, the molecule was called inactive in assay [4], in [6], in assay [8], in assay [9], in [16] and in assay [17]. Also, the molecule was classed as inactive in assay [19].

For `C[N+](C)(C)CC1CO1` (stereo not given), the call in assay [1], in [2], in [3], in assay [4], in assay [5] and in assay [6] was inactive. Further, the call in assay [7], in [8], in assay [9], in assay [10], in assay [11] and in assay [12] was inactive. For the same molecule, the result in assay [13], in [14], in assay [15], in [16] and in [18] was inactive.

For the molecule `O=Cc1ccco1`, the outcome in assay [1], in assay [2], in assay [3], in [4], in assay [5] and in assay [6] was inactive. In addition, the molecule was called inactive in [7], in assay [8], in [9], in [10], in assay [11] and in [12]. In addition, the molecule was called inactive in [13], in assay [14], in assay [15], in [16], in assay [17] and in assay [18].

As to `CCCCOC(=O)c1ccccc1C(=O)OCc1ccccc1`, the outcome in assay [1], in [2], in assay [3], in assay [4], in [5] and in assay [6] was inactive. In addition, the outcome in assay [7], in [8], in assay [20], in [9], in [10] and in assay [11] was inactive. The call in [12], in assay [13], in [14], in assay [15], in assay [16] and in [18] was inactive. In assay [19], the result was inactive.

As to `Clc1ccc(Cl)c(Cl)c1`, the molecule was classed as inactive in assay [1], in assay [3], in assay [4], in assay [6], in assay [7] and in assay [8]. Moreover, the outcome in [9], in assay [10], in [11], in assay [15], in assay [16] and in assay [17] was inactive. Besides, in assay [18], the outcome was inactive. The AC50 in assay [2] is 50 µM (active); in [5] it was 9.92 µM (active); in assay [12], 50 µM (active); in assay [13], 84 µM (active); in assay [14], 9.92 µM (active).

For `c1ccc2c(c1)-c1cccc3cccc-2c13`, the outcome in assay [1], in assay [3], in assay [5], in assay [7], in assay [8] and in [9] was inactive. Further, the molecule was classed as inactive in assay [13], in assay [14], in assay [15], in [16], in assay [18] and in assay [19]. Further, the values for the AC50 in assay [2], in [4] and in [10] were 34.6 µM (active), 18 µM (active) and 50 µM (active), respectively.
